Test [1] relates to CRL-7250. The test is described as follows: Cytotoxic Profiling of Annotated Libraries Using Quantitative High-Throughput Screening (AID 1296008). Further: potency means the concentration at half of the fitted maximal effect. On max response: on the % scale 0 is the no-effect control and ±100 the full control effect. Conditions: Five cell lines viability, CellTiter-Glo ATP luminescence, 48-72 h; max response: stronger effect = lower value. In a few lines: (§1)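 Compounds were pin-transferred onto cells and incubated 48 or 72 hr at 37 degree Celsius, 95% humidity. CellTiter-Glo was added, plates sat 10 min at room temperature, then ATP-coupled luminescence was imaged as the viability read-out.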
In general terms: ATP-based viability assays read luminescence as a measure of living cells.

Test [2] relates to HEK293. The description is as above. The note with it: Five cell lines viability, CellTiter-Glo ATP luminescence, 48-72 h; max response: stronger effect = lower value. The essentials: as §1
Test [3] has as its system HaCat. The test is described as above. The note with it: Five cell lines viability, CellTiter-Glo ATP luminescence, 48-72 h; max response: stronger effect = lower value. The essentials:
as §1

The subject of test [4] is KB-3-1. The description is as above. The note with it: Five cell lines viability, CellTiter-Glo ATP luminescence, 48-72 h; max response: stronger effect = lower value. In a few lines: as §1
Test [5] relates to NIH3T3. The test is described as above. Conditions: Five cell lines viability, CellTiter-Glo ATP luminescence, 48-72 h; max response: stronger effect = lower value. In a few lines:
as §1

The test system of test [6] is CRL-7250. The test is described as follows: qHTS assay to identify novel small-molecules to repurpose for Merkel cell carcinoma treatment (AID 1296009). The note with it: MCC and control cell lines, CellTiter-Glo viability, 72 h; at 44.8 µM (top of the series) unless noted. In a few lines: (§2)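 Cells exposed to NPC (8-point) and MIPE (11-point) compound dilutions for 72 hr at 37 degree celsius; viability read by CellTiter-Glo luminescence, normalized to no-cell and DMSO in-plate controls.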

The subject of test [7] is HACAT. The description is as above. Conditions: MCC and control cell lines, CellTiter-Glo viability, 72 h; at 44.8 µM (top of the series) unless noted. The essentials: as §2
Test [8] concerns HEK293T. Described as above. Conditions: MCC and control cell lines, CellTiter-Glo viability, 72 h; at 44.8 µM (top of the series) unless noted. In a few lines: as §2

“And” between values parts separate entries of the source, which are not always exact repeats. Equal entries are not always repeated. Inconclusive results are not listed. More than one record can exist for a structure, and the calls need not agree. A number with no mark means an inactive call. The source made the active and inactive calls. The call rests on the fitted dose curve; in most records, active means well fitted inhibition curve with a large enough effect; inconclusive means small, poorly fitted or top-dose-only effect; inactive means flat fitted curve, though single readings scatter.
Further: nearly all actives have a fitted effect of over 60% in size.

`C[C@@]12OC(=O)[C@]1([C@@H](O)[C@@H]1C=CCCC1)NC(=O)[C@H]2CCCl`: the Potency was 209 nM (active) in test [1], 74.3 nM (active) in test [2], 16.6 µM (active) in test [3] and 0.418 µM (active) in test [4].

Take `COC1=C[C@@H]2[C@@H]3Cc4ccc(OC)c(O)c4[C@]2(CCN3C)CC1=O`: the outcome in test [1], in test [3], in test [4], in test [5], in test [6] and in test [7] was inactive. In addition, the max response in test [2] was 1.05% and -3.7%; in test [3], -2.22%; in test [4] it was 1.47%.

Consider `CC(Cc1ccc(O)cc1)NCC(O)c1cc(O)cc(O)c1` (centres undefined), for which the max response in test [1] is 3.52%; in test [2], -1.83%; in test [3] it was -18.5%; in test [4], 6.39%; in test [5], -6.43%.

On to `CCc1c(C(=O)C(N)=O)c2c(OCC(=O)O)cccc2n1Cc1ccccc1`, for which the max response is 2.27% and 4.29% in test [1]; -0.0349% in test [2]; -1.12% and -1.77% in test [3]; 9.54% in test [4]; -3.2% in test [5]. Besides, the outcome in test [4] and in test [5] was inactive.

In the case of `CC1(N2CCC(n3c([C@@H]4CCCNC4)nc4ccccc43)CC2)CCCCCCC1`, the Potency in test [1] is 14800 nM (active); in test [2] it was 4.69 µM (active) and 7.31 µM (active). For the same compound, the max response in test [3] was -28.8%.

Take `Oc1ccc2c3c1O[C@H]1[C@@H](O)C=C[C@H]4[C@@H](C2)NCC[C@@]341`: the max response in test [1] was -20.7%; in test [2], -17.4%; in test [3], -5.53%; in test [4], -5.17%; in test [5], -2.9%.

Regarding `CC(=Cc1csc(C)n1)[C@@H]1C[C@H]2O[C@]2(C)CCC[C@H](C)[C@@H](O)[C@@H](C)C(=O)C(C)(C)[C@@H](O)CC(=O)O1`, the max response in test [1] was -93.2%; in test [2] it was -85.5%; in test [3], -55%; in test [5] it was -85.8%. In addition, the Potency in test [4] is 0.0001 µM (active).

For the compound `CC(=O)Nc1ccc(OC[C@](C)(O)C(=O)Nc2ccc([N+](=O)[O-])c(C(F)(F)F)c2)cc1`, the max response in test [1] was -1.8% and -4.07%; in test [2] it was -11.2%; in test [3], -8.66% and -10.1%; in test [4] it was -13.4% and 7.92%; in test [5] it was 2.34%. Further, the outcome in test [2], in test [5] and in test [8] was inactive.

On to `Cc1[nH]nc2ccc(-c3cncc(OC[C@@H](N)Cc4c[nH]c5ccccc45)c3)cc12`, for which the Potency was 935 nM (active) and 2.06 µM (active) in test [1]; 132 nM (active) and 103 nM (active) in test [2]; 1.18 µM (active) in test [3]; 0.146 µM (active) in test [4]; 1.66 µM (active) and 1.64 µM (active) in test [5].

For `CCN1CCN(C(=O)Cc2ccc(Nc3ncc(F)c(Nc4ccc(C(=O)Nc5ccccc5Cl)cc4)n3)cc2)CC1`, the Potency in test [1] was 26.4 µM (active) and 16.4 µM (active); in test [2], 3.72 µM (active) and 2.59 µM (active); in test [3], 8.2 µM (active); in test [4] it was 1.84 µM (active); in test [5], 20.6 µM (active).

As to `CC[C@@]1(O)C(=O)OCc2c1cc1n(c2=O)Cc2cc3ccccc3nc2-1`, the Potency was 418 nM (active) in test [1]; 41.8 nM (active) in test [2]; 0.0469 µM (active) in test [3]; 0.469 µM (active) in test [4]; 0.148 µM (active) in test [5].

Take `Nc1ccc(Cl)cc1`: the max response in test [1] was -5.83%; in test [2], 4.83%; in test [3], -11.6%; in test [4] it was -17.1%; in test [5] it was 2.51%.

In the case of `CCNC(=O)CC1N=C(c2ccc(Cl)cc2)c2cc(OC)ccc2-n2c(C)nnc21` (centres undefined), the Potency in test [1] was 1640 nM (active); in test [2], 6510 nM (active). The max response in test [1] is -29.2% and -3.83%; in test [2] it was -10.4%; in test [3], -4.28% and 0.244% and -23.7%; in test [4] it was -3.15%; in test [5], 4.41%. Further, the call in test [2], in test [4], in test [5] and in test [8] was inactive.

For the compound `CCCCCC[C@H]1C(=O)O[C@H](C)[C@H](NC(=O)c2cccc(NC=O)c2O)C(=O)O[C@@H](C)[C@@H]1OC(=O)CC(C)C`, the results for the Potency in test [1] and in test [2] were 1480 nM (active) and 469 nM (active), respectively. Further, the max response in test [3] is -16%.

As for `C=CCON=C(C[C@H]1O[C@@H]2O[C@]3(C)CC[C@@H]4[C@H](C)CC[C@@H]([C@H]1C)[C@@]24OO3)[C@H]1O[C@@H]2O[C@]3(C)CC[C@H]4[C@H](C)CC[C@@H]([C@@H]1C)[C@@]24OO3`, the Potency in test [1] was 935 nM (active); in test [2] it was 235 nM (active); in test [3] it was 2.96 µM (active); in test [4], 1.32 µM (active).

Take `COC(=O)c1cncn1C(C)c1ccccc1` (centres undefined): the max response was -11.1% in test [1]; -16.1% in test [2]; -2.03% in test [3]; -9.65% in test [4]; 3.22% in test [5].

For the origin of these results see PubChem BioAssay (NCATS).
